Only some compounds are listed: those with a hit (about 0.022% of all), similar ones and a draw of the others.
GALK inhibitor: inhibits human galactokinase | P51570 | recombinant GALK, Kinase-Glo ATP luminescence, 1 h | Potency, µM (doses to about 57.5 µM), most hits filed as inhibitors | 44,000 tested, under 10 active
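Luminescent ATP-depletion readout (Kinase-Glo Plus, 10 min) after 1 h RT reaction of 5 nM GALK, 35 uM ATP, 100 uM galactose, pH 8.0 HEPES buffer. Decreased kinase activity scored as inhibition.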
TSG101-PTAP inh: TSG101-PTAP interaction inhibition, HIV-1 budding | Fluorescence polarization, FITC-PTAP peptide/Tsg101, 20 min | 44,000 tested, under 10 active | Q99816 | Potency, µM (highest dose often 115 µM), most hits filed as inhibitors | AID 1347069
Target sequence (Q99816 whole entry, looked up): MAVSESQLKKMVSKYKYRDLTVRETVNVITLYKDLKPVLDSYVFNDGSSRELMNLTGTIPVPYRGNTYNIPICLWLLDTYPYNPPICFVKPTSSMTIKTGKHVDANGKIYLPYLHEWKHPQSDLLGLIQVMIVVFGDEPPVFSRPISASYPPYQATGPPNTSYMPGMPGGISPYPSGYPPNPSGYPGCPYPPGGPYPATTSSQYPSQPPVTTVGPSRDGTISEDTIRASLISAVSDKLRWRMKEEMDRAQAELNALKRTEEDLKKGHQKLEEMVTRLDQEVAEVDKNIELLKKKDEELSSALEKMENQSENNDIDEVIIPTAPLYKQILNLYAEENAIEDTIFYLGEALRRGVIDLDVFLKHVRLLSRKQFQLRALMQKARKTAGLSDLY
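Compounds pinned into 10 uM Tsg101 binding domain, then 50 nM FITC-PTAP peptide added in pH 7.5 HEPES buffer; FP read after 20 min, room temperature. Total S+P intensity flags fluorescent compounds; active cut-off <25 µM, efficacy <60%.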
B2AR arrestin ag: agonists recruiting beta-arrestin to human beta2-adrenergic receptor; 44,000 tested, under 10 active; P07550; Potency, µM (doses to about 46.1 µM), usual class: activators; HTLA Tango cells, beta-arrestin recruitment, luciferase luminescence, 18 h
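Luminescence read-out: arrestin recruitment to recombinant beta2-AR releases tTA, inducing luciferase. Cells exposed 18 hr at 37 degrees C to up to 46 microM compound; %Activity from corrected signal, concentration-response curves classified by r2, magnitude and efficacy.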
Each line names hits and unclear results; the compound was inactive in the other large screens. Calls come from the whole dose curve; as a rule, active = well fitted curve in the direction sought with a large enough effect; inconclusive = small, poorly fitted or top-dose-only effect, or another doubt; inactive = no such curve, though single readings can be large; an effect the other way counts as inactive or inconclusive.

COc1ccc2c(c1)c1c(c(=O)n(-c3cccc(C)c3)c(=O)n1CC(=O)NCC1CCCO1)n2C (stereo unspecified)	none
COc1ccc(NC(=O)N2CCOc3ccc(Cl)cc32)cc1	none
O=C(Nc1ccc(F)cc1Cl)c1cnc(N2CCOCC2)c2ccccc12	none
Cc1ccccc1S(=O)(=O)Cc1ccc(C(=O)NCc2ccccc2Cl)o1	none
CCN1C(=O)C2(c3ccccc31)c1c(oc3ccccc3c1=O)C(=O)N2CCOC (stereo unspecified)	none
CCN(CCCNC(=O)c1cc(Nc2ccc(OC)cc2OC)nc2ccccc12)c1cccc(C)c1	none
COc1cccc(CN2C(=O)c3ccccc3Sc3ccc(C(=O)NCCc4ccc(C)cc4)cc32)c1	none
CC(C)(C)c1ccc(C(=O)N2CCN(Cc3cc(=O)n4nc(-c5ccccc5F)sc4n3)CC2)cc1	none
Cc1ccc(CCNC(=O)C(CC(C)C)NS(=O)(=O)c2ccc3c(c2)oc(=O)n3C)cc1 (stereo unspecified)	none
COc1cccc(N2CCN(c3c4c(nc5nncn35)CCC4)CC2)c1	none
CCOc1cc(C(=O)N(Cc2nc(-c3ccc(C)cc3)no2)C(C)C)cc(OCC)c1OCC	none
Cc1ccc(CSCCC(=O)N2CCN(c3ccc(F)cc3)CC2)cc1	none
Cc1ccc(NC(=O)C(=O)NCC(c2ccc3c(c2)OCO3)N2CCOCC2)c(C)c1 (stereo unspecified)	none
Cc1cc(N2CCN(c3cccc(C(F)(F)F)c3)CC2)n2nc(-c3ccccc3C)nc2n1	none
Cc1csc2nc(COc3ccc(NC(=O)COc4ccc(F)cc4)cc3)cc(=O)n12	none
Cc1cc2n(n1)CCCN2C(=O)Nc1ccc(Cl)cc1	none
O=C(Cn1c(=O)n(CC2CCCO2)c(=O)c2ccccc21)Nc1ccc(F)cc1F (stereo unspecified)	none
COc1cccc(N2C(=O)N(CC(=O)NCc3cccc(OC)c3OC)c3ccccc3S2(=O)=O)c1	none
CCOc1ccc(S(=O)(=O)Nc2cccc(-c3ccc(N4CCCC4)nn3)c2)cc1	none
Cc1ccc(CN2CCCn3nc(C(=O)NCCc4ccccc4Cl)cc3C2=O)cc1	none
CC1CCN(S(=O)(=O)c2cn(CC(=O)Nc3ccc(F)cc3)c(=O)c3ccccc23)CC1	none
Cc1c(C(=O)Nc2cccc(C(F)(F)F)c2)sc2nc3n(c(=O)c12)CCCC3	none
O=C(Nc1ccccc1Br)C(Cc1ccccc1)NS(=O)(=O)c1cccc2nsnc12 (stereo unspecified)	none
Cc1cc2c(cc1S(=O)(=O)N(C)CC(=O)Nc1ccc(C#N)cc1)OCC(=O)N2	none
Cc1ccc(Oc2c(C(F)(F)F)oc3cc(OCC(=O)NC4CCCCC4)ccc3c2=O)cc1	none
Cc1ccc(NC(=O)Cn2c(=O)n(CCc3ccccc3)c(=O)c3c4c(sc32)CCCC4)c(C)c1	none
CCc1ccc(OCC(=O)N(Cc2ccc(C)o2)C2CCS(=O)(=O)C2)cc1 (stereo unspecified)	none
CCOC(=O)c1c(Nc2ccc(C)cc2)nnc(-c2ccccc2)c1-c1ccccc1	none
CC(C)(C)c1ccc(S(=O)(=O)c2cnc(SCC(=O)Nc3ccc(F)c(Cl)c3)[nH]c2=O)cc1	GALK inhibitor 20µM
O=C(Cc1ccc(-c2ccccc2)cc1)NCCS(=O)(=O)N1CCN(c2cccc(Cl)c2)CC1	none
Cc1ccc(C(=O)NCC(=O)OCc2cc(=O)n3nc(C4CCCCC4)sc3n2)cc1	none
Cc1c(C(=O)N(C)c2cccc(C(F)(F)F)c2)sc2nc3n(c(=O)c12)CCCCC3	TSG101-PTAP inh 45µM
COc1ccccc1Cn1cc(C(=O)c2ccc(C)cc2)c(=O)c2cc3c(cc21)OCCO3	none
COCCNC(=O)Cn1nc(N2CCN(c3ccccc3OC)CC2)ccc1=O	none
Cc1ccc(OCC(=O)Nc2ccccc2C(=O)OCc2cc(=O)n3c(C)csc3n2)cc1	none
COC(=O)c1sccc1S(=O)(=O)N(CC(=O)NCc1ccc(C)cc1)c1ccccc1	none
O=C(CSc1ncc(S(=O)(=O)c2ccc(Cl)cc2)c(=O)[nH]1)Nc1cccc(C(F)(F)F)c1	none
O=C(c1cnn(-c2cccc(F)c2)c1-n1cccc1)N1CCN(c2ccccc2F)CC1	none
Cc1ccc(S(=O)(=O)Nc2cc(Cl)c3oc4c(c3c2)C(=O)CC(C)(C)C4)cc1	none
COc1ccc(CNS(=O)(=O)c2ccc(N3CCCCS3(=O)=O)cc2)cc1	none
O=C1CS(=O)(=O)C2(C(=O)N(Cc3ccccc3Cl)c3ccccc32)N1c1ccc(F)cc1 (stereo unspecified)	none
COc1ccc(OC)c(CCNc2ncnc3onc(C)c23)c1	none
CC(C)Nc1ccc(-c2nc(-c3ccncc3)no2)cc1[N+](=O)[O-]	none
Cc1cc(OC(C)C(=O)N2CCC(c3nc4ccccc4o3)CC2)ccc1Cl (stereo unspecified)	none
CCOC(=O)c1cc2c(=O)n3ccccc3nc2n(CC(C)C)c1=NC(=O)COc1ccc(Cl)cc1	none
CCc1cccc(C)c1NC(=O)c1cc(S(=O)(=O)NCc2ccccc2Cl)ccc1F	none
CCCc1ccc(S(=O)(=O)N2CCC(c3nnc(-c4cccc(C)c4)o3)CC2)cc1	none
O=C(NCc1nc2cccnc2n1Cc1ccc(F)cc1)c1ccccc1C(F)(F)F	none
Cn1ncc2c(Nc3cccc(C#N)c3)ncnc21	none
CCC(=O)N1CCc2cc(Br)cc(S(=O)(=O)N3CCC(C(=O)Nc4cccc(C)c4)CC3)c21	none
Cc1ccc(N(CC(=O)Nc2ccc(F)cc2F)S(=O)(=O)c2cccs2)cc1	none
COc1ccccc1/C=C/c1nc(C#N)c(NC2CCCCC2)o1	none
O=S(=O)(Nc1cccc(-c2ccc(N3CCOCC3)nn2)c1)c1ccc(F)c(C(F)(F)F)c1	none
CCOC(=O)c1cc(-c2ccc(OC)cc2)n(CCC(=O)NCc2ccc(OC)cc2)c1C	none
CCOc1ccc(C(=O)Nc2ccc(-c3nc4ccccc4s3)c(C)c2)cc1OCC	none
CCOc1ccc(C(=O)Nc2nnc(SCc3cc(=O)c4cc(C)ccc4[nH]3)s2)cc1	none
CCN(Cc1ccccc1)S(=O)(=O)c1cc(C(=O)Nc2cc(Cl)cc(Cl)c2)ccc1F	none
Cc1cccc(-n2ncc(C(=O)N3CCN(C4CCCCC4)CC3)c2C2CCN(C(=O)OC(C)(C)C)CC2)c1	none
CCOCCCN1C(=O)c2[nH]nc(-c3ccccc3O)c2C1c1ccc(CC)cc1 (stereo unspecified)	B2AR arrestin ag 7.1µM
O=C(NCCSCc1c(F)cccc1Cl)C1CCN(S(=O)(=O)Cc2ccccc2)CC1	none
COC(=O)CN1C(=O)CSc2ccc(S(=O)(=O)Nc3ccccc3)cc21	none
CCc1ccc(C2c3c(-c4ccccc4O)n[nH]c3C(=O)N2Cc2ccncc2)cc1 (stereo unspecified)	B2AR arrestin ag inconclusive
CCC(=O)Nc1nnc2n1CCS2	none
CC(=O)N1CCCc2cc(S(=O)(=O)N3CCCC(C(=O)Nc4cccc(Cl)c4C)C3)ccc21 (stereo unspecified)	none
O=C1C(c2ccc(F)cc2)N(Cc2ccccc2Cl)C(=O)CN1C1CCCCC1 (stereo unspecified)	none
COc1ccc(CCNC(=O)c2ccc3c(c2)N=C(C)c2ccccc2S3)cc1OC	none
COc1ccc(C)cc1NC(=O)c1nnn(-c2c(C)cccc2C)c1C	none
CN(C(=O)CSc1nc2ncccc2o1)c1ccc(F)cc1	none
CCOc1cc(CNC(=O)Cn2c(=O)c3cccn3c3ccc(F)cc32)cc(OCC)c1OCC	none

High-throughput results as filed in PubChem.
